Screens (PubChem)
FMDV inh = foot and mouth disease virus antiviral activity; FMDV antiviral cell-based qHTS; Potency, µM (doses to about 57.9 µM), actives largely listed as inhibitors; actives 1.2% (n = 410,000); calls by dose curve; tested in HEK293T cells; note: read-out not given here; nearly all actives have a fitted effect of over 45% in size
Marburg entry inh = inhibitors of Marburg virus binding or cell entry. Marburg virus pseudotyped entry inhibition, cell reporter. Potency, µM (doses to about 37.8 µM), usual class: inhibitors. actives 1.8% (n = 300,000). AID 540276; calls by dose curve; tested in HEK293 cells
VACV Venus inh = inhibitors of vaccinia virus (Venus reporter); actives 0.46% (n = 330,000); Potency, µM (doses to about 36.5 µM), hits mostly inhibitors; Vaccinia virus Venus reporter expression, fluorescence; calls by dose curve; tested in A549 cells; note: nearly all actives have a fitted effect of over 30% in size
HCMV antiviral = inhibitors of human cytomegalovirus | activity change, negative = inhibition, % at 57.5 µM | actives 4.5% (n = 410,000) | HFF cells, HCMV-luciferase reporter, 72 h; hits give low values; in the data active = activity change below about -60%; inconclusive = no clear call, values can overlap the other calls; inactive = above about -39%
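Two compound doses tested in HFFs infected with HCMV-luciferase, MOI 1 PFU/cell, 72 h at 37C. Lysate luminescence read with OneGlo; data normalized against buffer-only and 10uM Salinomycin inhibitor controls.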
VACV mCherry inh = inhibitors of vaccinia virus infection (mCherry reporter signal); AID 720579; Potency, µM (highest dose often 36.5 µM), hits mostly inhibitors; Vaccinia virus mCherry reporter infection, fluorescence; actives 0.63% (n = 310,000); calls by dose curve; tested in A549 cells; note: nearly all actives have a fitted effect of over 35% in size
LASV entry inh = blocks Lassa virus binding to or entry into cells | Potency, µM (series often up to 37.9 µM), most hits filed as inhibitors | AID 540256 | Lassa virus pseudotype entry inhibition, cell reporter | actives 1.2% (n = 300,000); calls by dose curve; tested in HEK293 cells; note: nearly all actives have a fitted effect of over 50% in size
Hits are given with their value; 0 = inactive; ? = inconclusive; - = no result shown; + = active, no number; ! = not active in a repeat; [ ] = another dose, or the depositor's remark. The list is not random: actives were taken first. Their share in the collection is about 6.5%.

SMILES	FMDV inh	Marburg entry inh	VACV Venus inh	HCMV antiviral	VACV mCherry inh	LASV entry inh
CN(C(=O)c1ccco1)c1nnc(C23CC4CC(CC(C4)C2)C3)s1	0	?	0	0	0	0
CCOc1ccc(CCNC(=O)CCn2c(=O)c3cccn3c3cccnc32)cc1	0	-	0	0	0	0
CCCSc1nc2cc(OC)c(OC)cc2c(=N)n1CCCN1CCOCC1	0	14µM	?	0	?	?
O=C(COC(=O)c1ccc2ncsc2c1)NC(=O)C1CCCCC1	-	-	0	-	0	-
Cc1cc(C)c2c(CC(=O)NC3CCS(=O)(=O)C3)coc2c1 (configuration not stated)	0	-	-	+	-	-
COc1cc(C(=O)Nc2ccc(C)cc2)c2ccccc2n1	0	?	0	-60	0	?
Cc1cccc(N2CCN(C(c3cccs3)c3nnnn3C(C)(C)C)CC2)c1C (configuration not stated)	-	12µM!	0	?	0	?
Cc1sc2ncnc(NCCc3ccc(S(N)(=O)=O)cc3)c2c1C	11µM	?	?	-76	0[1.46 µM]	?
CCCCN(CCCC)S(=O)(=O)c1ccc(NC(=O)Cc2cccs2)cc1	0	?	-	0	-	9.2µM
COc1ccc(-c2cc(C(=O)Nc3cccc(O)c3)no2)cc1	20µM	-	-	0	-	-
O=C(O)c1ccc(N=Nc2c(O)ccc3ncccc23)cc1	5.6µM	-	?	?	0	-
CCCn1c(SCC(=O)Nc2nc3c(s2)CCCC3)nc2c1c(=O)n(C)c(=O)n2C	0	0	-	0	-	0
COc1ccc(/C=N/NC(=O)Cc2cccs2)cc1	0	-	-	0	-	-
COC(=O)c1cc2c(c3c4cc(OC)ccc4n(S(=O)(=O)c4ccc(F)cc4)c13)C(=O)N(Cc1ccccc1)C2	-	-	-	0	-	-
Cc1cc(-c2ccc(S(=O)(=O)Nc3cc(Cl)ccc3C)s2)on1	0	-	0	0	0	0
CC(C)NC(=O)Nc1ccc(Br)cc1Cl	0	0	0	-61.2	0	?
O=C(CN(C(=O)c1nsc(Cl)c1Cl)c1ccc(F)cc1)NC1CCCC1	0	?	0	0	0	0
O=C(Nc1cc(Br)c(O)c(Br)c1)c1cccc(NC(=O)c2ccco2)c1	0	-	-	0	-	-
Cc1ccc(C(=O)NC2CCCCCCC2)c(Cl)c1	0	-	-	-79	-	-
Cc1cc(C(=O)CSc2nn(-c3ccccc3)c(=S)s2)c(C)n1Cc1ccco1	0	0	-	0	-	0
CCCCc1ccc(NC(=S)Nc2ccc(Cl)c(S(=O)(=O)N(C)C)c2)cc1	0	?	0	-63	0	?
COc1ccc(CN(C)C(=O)/C=C/c2ccc(S(=O)(=O)N3CCCCCC3)cc2)cc1	?	?	?	?	?	5µM
CCOC(=O)c1sc(NC(=O)c2cccc(S(=O)(=O)N3CCc4ccccc43)c2)c(C#N)c1C	?	-	-	-99	-	-
CCN1CCN(c2ncc(C(=O)Nc3cc(Cl)ccc3OC)c3ccccc23)CC1	0	2µM	?	0	?	?
CCn1c(CCNC(=O)c2cccs2)nnc1SCC(=O)Nc1nc(-c2ccccc2)cs1	20µM	?	-	0	-	0
SMILES	FMDV inh	Marburg entry inh	VACV Venus inh	HCMV antiviral	VACV mCherry inh	LASV entry inh
Cc1nn(-c2ccccc2)c(C)c1-c1cc(C(=O)N/N=C/c2cccnc2)[nH]n1	-	-	-	0	-	-
CCCCOc1ccc(CC(=O)N(C)O)cc1	-	-	0	-	0	-
CCCOc1ccc(NC(=O)CC2C(=O)N(c3cccc(OC)c3)C(=O)N2CCc2ccncc2)cc1 (configuration not stated)	0	-	0	0	0	0
CCN(CC(O)Cn1c2ccccc2c2ccccc21)S(=O)(=O)c1ccc(C)cc1 (configuration not stated)	0	?	-	0	-	?
O=C([C@@H]1CC=C[C@@H]2CCN(C3CC3)C(=O)[C@@H]21)N1CCOCC1	-	-	0	-	0	-
COc1ccc(-c2nn(C)c3sc(C(=O)N4CCN(c5cc(Cl)ccc5C)CC4)cc23)cc1OC	0	?	0	0	0	0
O=C1C(=O)N(Cc2cccnc2)[C@@H](c2ccccn2)/C1=C(/O)c1ccc(F)cc1	-	0	-	-	-	-
O=[N+]([O-])c1ccccc1CNc1ccc(NCc2ccccc2[N+](=O)[O-])cc1	-	-	-	-73.5	-	-
CCOc1ccc2[nH]c3c(N4CCc5ccccc5C4)ncnc3c2c1	0	10µM	?	0	3.55µM	?
CCN1C(=O)C2(c3ccccc31)c1c(oc3ccccc3c1=O)C(=O)N2CCOC (configuration not stated)	0	0	0	0	0	0
COCCn1c(=O)c(-c2ccccc2)nc2cnc(N(C)C)nc21	0	-	-	-	-	-
C[C@@H]1CCCCO[C@H](CN(C)Cc2ccc(C(F)(F)F)cc2)[C@H](C)CN([C@@H](C)CO)C(=O)c2cc(NC(=O)Cc3ccccc3)ccc2O1	?	-	11µM	-81	?	-
COc1ccc(N2C(=O)CN(Cc3ccc(OC)c(OC)c3)C2=S)cc1	0	0	0	-81	0	?
CC(=O)Nc1ccc(-c2ccnc3c2CC(C(=O)NCc2ccco2)O3)cc1 (configuration not stated)	0	-	?	-70	?	-
Cc1oc(-c2cccc(NC(=O)c3ccccn3)c2)nc1CNC(=O)c1ccc(C(F)(F)F)cc1	0	-	0	-	0	-
COc1cc(OC)c(NC(=O)NNC(=O)C(=O)NC2CC2)cc1Cl	-	-	-	0	-	-
Cc1cccc2cc3c(nc12)SC(=NCC1CCCO1)N(Cc1ccco1)C3 (configuration not stated)	?	?	0	-	0	?
COc1ccc(/C=N/Nc2nc(C)cc(=O)[nH]2)cc1OC	0	0	0	0	0	0
COc1ccc(CCn2c3c(c(=O)[nH]c2=S)CN(c2ccccc2)CN3)cc1OC	-	-	?	-	0	-
O=C(c1cccc(N2CCCC2=O)c1)N1CCC(Oc2cccc(CN3CCN(c4ccccn4)CC3)c2)CC1	?	-	0	-	?	-
COc1cccc(Cn2c(NCc3ccco3)nc3c2c(=O)n(C)c(=O)n3C)c1	?	?	-	-98	-	?
Cc1ccc(-c2cc3cccc[n+]3cc2-c2ccc(C)cc2)cc1	40µM	3.2µM	0	-98	0	6.5µM
Cc1ccc(C(=O)c2cncc(Br)c2)cc1	0	0	-	-71.1	-	0
COc1ccc(NS(=O)(=O)c2cc(NC(=O)c3ccc(C)o3)ccc2N2CCCCC2)cc1	0	?	0	-90	0	?
C[C@H]1CN(CCc2ccccc2)C(=O)[C@@H]1CC(=O)Nc1ccccc1	0	-	0	-75	0	-
CCN1CCCC(C2NC3CCCCC3S2)C1 (configuration not stated)	-	0	-	-	-	-
CCC1Oc2ccc(C)cc2N(CC(=O)N(Cc2ccc(C)o2)C2CCCC2)C1=O (configuration not stated)	22.4µM	?	0	0	0	?
Cc1cc(=O)c2c(O)c3c(O)cc(O)c4c5c(O)cc(O)c6c(O)c7c(=O)cc(C)c8c1c2c(c34)c(c65)c78	0	-	0	-	0	-
COc1ccc(O[C@H]2C=C[C@@H](c3ccccc3)O[C@H]2CON=C2[C@H]3CCn4c(=O)n(-c5ccccc5)c(=O)n4[C@@H]3[C@H](O)[C@@H]3O[C@H]23)cc1	-	0	-	-	-	-
COc1ccc(OC)c(CCNC(=O)CS(=O)(=O)Cc2nc(-c3ccc(C)cc3)oc2C)c1	0	0	-	0	-	0
